Reference: PubChem BioAssay (NCATS)
Records with an inconclusive call do not appear. Activity calls are given as the source filed them. Calls follow the shape of the dose curve; as a rule, active = well fitted inhibition curve with a large enough effect in the signal ratio, with a control signal flat (not every such curve was filed as active); inconclusive = small, poorly fitted or top-dose-only effect, or effect the other way, or a change in a side signal; inactive = no such curve, though single readings can be large or run the other way; the % refers to the signal ratio.

What follows are compounds tested against Peroxisome proliferator-activated receptor delta (Homo sapiens) (UniProt Q03181) (assay: qHTS assay for small molecule antagonists of peroxisome proliferator-activated receptor delta signaling (AID 588535)). Conditions: HEK293T PPARd-UAS-bla, beta-lactamase FRET ratio, 18 h; series mostly up to 76.7 µM.
Sequence of Peroxisome proliferator-activated receptor delta (Homo sapiens) (Q03181 whole entry, looked up): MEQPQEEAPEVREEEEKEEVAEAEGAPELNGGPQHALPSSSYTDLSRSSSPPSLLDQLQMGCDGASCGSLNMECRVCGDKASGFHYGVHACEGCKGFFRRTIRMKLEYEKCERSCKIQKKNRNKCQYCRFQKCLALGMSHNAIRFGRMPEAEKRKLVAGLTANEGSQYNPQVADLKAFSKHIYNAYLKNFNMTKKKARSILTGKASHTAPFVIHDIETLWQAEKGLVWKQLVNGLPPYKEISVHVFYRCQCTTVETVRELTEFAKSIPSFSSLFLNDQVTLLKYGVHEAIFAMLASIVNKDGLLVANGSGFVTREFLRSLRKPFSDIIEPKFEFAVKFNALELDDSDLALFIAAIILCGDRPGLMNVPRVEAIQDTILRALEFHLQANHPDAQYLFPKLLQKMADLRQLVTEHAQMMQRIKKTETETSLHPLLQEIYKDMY
From the text: NIH Chemical Genomics Center [NCGC] U.S. Environmental Protection Agency [EPA] National Institutes of Environmental Health Sciences [NIEHS] National Toxicology Program [NTP] NCGC Assay Overview The Peroxisome proliferator-activated receptors (PPARs) are lipid-activated transcription factors of the nuclear receptor superfamily with three distinct subtypes namely PPAR alpha, PPAR delta (also called PPAR beta) and PPAR gamma. All these subtypes heterodimerizes with Retinoid X receptor (RXR) and have different physiological functions. […] This role of PPAR delta implicates the potential use of its ligands in the treatment of metabolic disorders.
NCGC Assay Protocol Summary Using a beta-lactamase reporter-gene under control Peroxisome Proliferator-Activated Receptor delta (PPAR-delta) response element, a cell-based assay [GeneBLAzer (PPAR-delta-UAS-bla assay developed by Invitrogen] was used to measure PPAR-delta ligands signaling. GeneBLAzer PPAR-delta-UAS-bla HEK293T cells were used with assay medium containing 2% charcoal/dextran FBS. The assay was performed in clear bottom black Greiner 1536-well plates. Library compounds were measured for their ability to inhibit the reporter gene activity. Compounds were screened in a titration series in 1536-well format. The fluorescence intensity (405 nm excitation, 460/530 nm emission) was measured using an EnVision plate reader. […] Concentration-response titration points for each compound were fitted to the Hill equation yielding concentrations of half-maximal inhibition (IC50) and maximal response (efficacy) values. qHTS protocol for PPAR-delta beta-lactamase assay in antagonist mode [Step] [Parameter] [Value] [Description] 1. Reagent; 5 uL; 4000 cells/well 2. Incubation; 37 C for 5 hrs 3. Compounds; 23 nL; 0.59 nM to 92 uM 4. […] Incubation; 37 C for 18 hrs 7. Detection reagent; 1 uL of CCF4-dye 8. Incubation; RT for 2 hrs 9. Detection; Fluorescence; Envision plate reader
With `O=C(O)C(Br)CBr` (stereo not given) the outcome was “inactive”. For `CCSC(=O)N1CCCCCC1`, the outcome was “inactive”. With `Nc1cc(Cl)cc(C(=O)O)c1Cl` the outcome was “inactive”. In the case of `Nc1ccc(Cc2ccc(N)cc2)cc1`, the outcome is reported as “inactive”. In the case of `CCC(Cl)[N+](=O)[O-]` (stereo not given), the outcome is reported as “inactive”. For `CCCCCCCCCCCOC(=O)c1ccccc1C(=O)OCCCCCCCCCCC`, the outcome was “inactive”. In the case of `N#CCCC#N`, the outcome is reported as “inactive”. For `O=P(OCCCl)(OCCCl)OCCCl`, the outcome was “inactive”. In the case of `c1ccc(NNc2ccccc2)cc1`, the outcome is reported as “inactive”. With `O=[N+]([O-])c1ccc(Cl)c(Cl)c1Cl` the outcome was “inactive”. For `OCC(Cl)CCl` (stereo not given), the outcome was “inactive”. With `O=[N+]([O-])c1ccccc1CCl` the outcome was “inactive”. `Cc1ccc([N+](=O)[O-])cc1` was tested, and the outcome was “inactive”. With `COC(=O)Nc1nc2ccccc2[nH]1` the outcome was “inactive”. `CC(C)(C)OOC(=O)c1ccccc1` was tested, and the outcome was “inactive”. With `CC(C#N)CCC#N` (stereo not given) the outcome was “inactive”. With `CCCCC(=O)Cl` the outcome was “inactive”. `c1ccc(N=NNc2ccccc2)cc1` was tested, and the outcome was “inactive”. For `C=CCO`, the outcome was “inactive”. In the case of `Cc1ccc2c(C)cccc2c1`, the outcome is reported as “inactive”. With `OCCCCO` the outcome was “inactive”. `Oc1cc(Cl)ccc1Cl` was tested, and the outcome was “inactive”. For `Cc1ccc(OP(=O)(Oc2ccc(C)cc2)Oc2ccc(C)cc2)cc1`, the outcome was “inactive”. For `CCOC(=O)CBr`, the outcome was “inactive”. With `CCN(CC)CCO` the outcome was “inactive”. `CCOP(=S)(OCC)SCCSCC` was tested, and the outcome was “inactive”. With `CC(C)[N+](=O)[O-]` the outcome was “inactive”. For `ClCC(Cl)CCl`, the outcome was “inactive”. `O=[N+]([O-])c1c(Cl)c(Cl)c(Cl)c(Cl)c1Cl` was tested, and the outcome was “inactive”. With `C[N+](=O)[O-]` the outcome was “inactive”. With `Cc1cccc(C)c1N` the outcome was “inactive”. In the case of `Nc1ncc([N+](=O)[O-])s1`, the outcome is reported as “inactive”. `ClC(Cl)Br` was tested, and the outcome was “inactive”. With `O=[N+]([O-])c1cc(Cl)c(Cl)cc1Cl` the outcome was “inactive”. `Clc1ccc(C(Cl)(Cl)Cl)c(Cl)c1` was tested, and the outcome was “inactive”. For `CCN(N=O)C(N)=O`, the outcome was “inactive”. With `Oc1c(Cl)c(Cl)cc(Cl)c1Cl` the outcome was “inactive”. For `ClC=CCl`, the outcome was “inactive”. For `Clc1ccc(Cl)c(Cl)c1`, the outcome was “inactive”. In the case of `N#CC(Br)Br`, the outcome is reported as “inactive”.
